The entries come from a sample that favours hits as a whole.
RmlC RmlD mix: inhibitors of RmlC and RmlD coupled enzymes | RmlC/RmlD coupled enzyme inhibition, 384-well mixture HTS | inhibition, % at 5.5 µM | actives 0.39% (n = 110,000); in the data active = inhibition above about 30%, passing the limit was not always enough; inconclusive = no clear call, values can overlap the other calls
HIV RNase H inh-1: blocks HIV-1 RNase H cleavage of RNA/DNA duplex. P04585. RT-RNase H RNA/DNA duplex cleavage, fluorescence. inhibition, % at 10 µM. actives 1.9% (n = 65,000). AID 565; in the data active = inhibition above about 50%
HIV RNase H inh-2: confirmation of HIV-1 reverse transcriptase RNase H inhibitors; inhibition, % at 10 µM; actives 39% (n = 1,000); Recombinant RT RNase H, fluorescent RNA/DNA duplex cleavage; AID 651; shares compounds with HIV RNase H inh-1; in the data active = inhibition above about 48%; inconclusive = no clear call, values can overlap the other calls
RmlCD artifact: counter-screen for RmlC/RmlD inhibitors: fluorescence artifact | shares compounds with RmlC RmlD mix | RmlC/RmlD assay fluorescence artifact counter-screen | calls only | actives 96% (n = 360); call rule not given here;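 note: compound alone with no enzyme and no substrates present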
Of the large screens only hits and unclear results are named; the others gave an inactive call (follow-up assays come after a bar, where shown).

CN(C)CCNC(=O)c1c(CSc2ccccc2)noc1C(=O)NCc1ccccc1	none (no result: HIV RNase H inh-1)
CCCCSc1nc2c(cc1C#N)CCC2	none
Cc1cc(C(=O)CSc2nnc(-c3ccc(OC(F)F)cc3)o2)c(C)n1Cc1cccs1	HIV RNase H inh-1 78.6 | HIV RNase H inh-2 67.5
CCOC(=O)c1cnc(SCC(=O)Nc2cc(OC)cc(OC)c2)nc1N	none
Oc1ccc(N2CCN(C(c3ccncc3)c3nnnn3C3CCCC3)CC2)cc1 (stereo unspecified)	HIV RNase H inh-1 79 | HIV RNase H inh-2 inconclusive
CC(=O)NC(c1ccco1)c1ccc2cccnc2c1O (stereo unspecified)	none (no result: RmlC RmlD mix)
CCOc1cc2c(cc1OCC)C(c1cc(OC)c(O)c(OC)c1)NCC2 (stereo unspecified)	none (no result: RmlC RmlD mix)
CCOC(=O)N1CC=C2C(C#N)=C(N)C(C#N)(C#N)[C@H](c3cccs3)C2C1 (stereo partly specified)	none (no result: HIV RNase H inh-1)
Cc1noc(NS(=O)(=O)c2ccc(NC(=O)CSc3nc4c(cc3C#N)CCCC4)cc2)c1C	none
O=C(O)C1CC=CCC1C(=O)Nc1cccc(Cl)c1 (stereo unspecified)	none
COc1ccc(N2C(=O)C(Cl)=C(N3CCCC3)C2=O)cc1	HIV RNase H inh-1 52 | HIV RNase H inh-2 inactive
CC(C)(C)[C@H]1C=C(C(N)=O)O[C@@H](OCc2ccc(CO)cc2)C1	none (no result: HIV RNase H inh-1)
CC1(c2nnc(-c3ccc(Cl)cc3)o2)CC(c2cccnc2)=NO1 (stereo unspecified)	none (no result: HIV RNase H inh-1)
CC(C)OC(=O)c1c(N)sc2c1CCCC2	HIV RNase H inh-1 87 (no result: RmlC RmlD mix) | HIV RNase H inh-2 inconclusive
CN1CCN(C2=C(Cl)C(=O)N(Cc3ccccc3)C2=O)CC1	none
CCOC(=O)CC(=O)CSc1nc2c(c(C)c1C#N)CCC2	none (no result: RmlC RmlD mix)
O=c1oc2c(CN3CCOCC3)c(O)ccc2c2c1CCC2	RmlC RmlD mix 99.6 | RmlCD artifact active
CSc1ncc(CNc2cc([N+](=O)[O-])ccc2C)c(N)n1	none (no result: HIV RNase H inh-1)
CCOC(=O)C1C(=O)NC(SCC(N)=O)=C(C#N)C1c1ccccc1OCC (stereo unspecified)	HIV RNase H inh-1 66 | HIV RNase H inh-2 inactive
COc1ccc2cc3cc(C(=O)NCC4CCCO4)oc3nc2c1 (stereo unspecified)	RmlC RmlD mix 105 | RmlCD artifact active
CCN1CCN(C(c2cccc(OC)c2)c2sc3nc(C)nn3c2O)CC1 (stereo unspecified)	none (no result: RmlC RmlD mix)
CCOC(=O)CC(=O)CSc1nc2ccc(C)cc2cc1C#N	RmlC RmlD mix active | RmlCD artifact active
O=S(=O)(NC(=NC1CCCC1)C(F)(F)F)c1ccccc1	none
CN(C)c1cccc(C(=O)OCc2cc(=O)oc3cc(O)ccc23)c1	none (no result: HIV RNase H inh-1)
COc1ccc(-c2ccc(-c3noc(-c4ccccc4)n3)c(OC)n2)cc1	none
c1ccc(Cn2ccc(-c3cnc(-c4ccccc4)s3)n2)cc1	none (no result: HIV RNase H inh-1)
COC(=O)c1ccccc1NC(=O)Cn1cnc2c(cnn2-c2ccccc2)c1=O	HIV RNase H inh-1 74.2 | HIV RNase H inh-2 inactive
CCC1(C)Cc2ccccc2-c2nc(NCCO)n(-c3ccccc3)c(=O)c21 (stereo unspecified)	none
NC(=O)c1c(NC(=O)CN2C(=O)CCC2=O)sc2c1CCCCC2	HIV RNase H inh-1 85 | HIV RNase H inh-2 inactive
COc1ccc(N2CCN(Cc3cc(=O)oc4cc5c(cc34)CCCC5)CC2)cc1	HIV RNase H inh-1 81 | HIV RNase H inh-2 63
COC(=O)c1cccc(Oc2nc(N3CCOCC3)nc(N3CCOCC3)n2)c1	none (no result: RmlC RmlD mix)
c1cc(C(c2nnnn2C2CCCC2)N2CCOCC2)ccn1 (stereo unspecified)	none
NC(=O)c1c(N)sc2c1CCCCC2	HIV RNase H inh-1 73 | HIV RNase H inh-2 inactive
Cc1cc(C)c(NC(=O)C(C)c2cccc(C(=O)c3ccccc3)c2)c(C)c1 (stereo unspecified)	none (no result: HIV RNase H inh-1)
Cc1ccc(C(=O)CCNc2ccc(Cl)cc2)o1	none (no result: HIV RNase H inh-1)
CCOC(=O)C1C2C=CC(CC2)N1c1ccccc1 (stereo unspecified)	none (no result: HIV RNase H inh-1)
O=C(Cn1c(=O)oc2cc(S(=O)(=O)N3CCCCCC3)ccc21)NC1CCCCCCC1	none
O=C(Nc1nc(NC(=O)c2ccco2)n(-c2ccccc2)n1)c1ccccc1	RmlC RmlD mix 138, HIV RNase H inh-1 53 | HIV RNase H inh-2 inactive | RmlCD artifact active
CCc1nc(SCC(=O)O)c(C#N)cc1C	none (no result: HIV RNase H inh-1)
O=C1c2ccccc2S(=O)(=O)c2cc(C(=O)N3CCN(c4ccc(Cl)cn4)CC3)ccc21	none (no result: HIV RNase H inh-1)
COc1ccc2oc(=O)c(C(=O)Oc3ccc(NC(C)=O)cc3)cc2c1	none (no result: HIV RNase H inh-1)
CCN1C(=O)/C(=C2/Sc3ccc(OC)cc3N2C)SC1=Nc1ccc(C(C)=O)cc1	none (no result: RmlC RmlD mix)
Cc1cc(C)c2c(n1)nn1c(N3CCN(Cc4ccccc4)CC3)cc(C)nc21	none (no result: RmlC RmlD mix)
COc1ccc(Br)cc1C1CC(=O)N2CN(Cc3ccccc3)CSC2=C1C#N (stereo unspecified)	none
N#Cc1cc2c(nc1SCC(=O)Nc1sc3c(c1C#N)CCC3)CCCC2	none (no result: HIV RNase H inh-1)
O=C(c1ccco1)N1CCN(C(=O)c2snc3ccc(Cl)cc23)CC1	HIV RNase H inh-1 86.4 | HIV RNase H inh-2 inactive
CCOC(=O)c1c(C)sc2c1N(C(C)=O)c1cc(Cl)ccc1S2	none (no result: HIV RNase H inh-1)
O=C(CCn1c(=O)c2sccc2n(CC(=O)OCc2ccccc2)c1=O)NCc1ccccc1	none (no result: HIV RNase H inh-1)
COc1ccc2cc3cc(C(=O)NC(C)C)oc3nc2c1	RmlC RmlD mix 96.4 (no result: HIV RNase H inh-1) | RmlCD artifact active
COc1cc(NC(=O)c2cccs2)c(C(=O)OCC(=O)NCc2ccccc2)cc1OC	RmlC RmlD mix 45 (no result: HIV RNase H inh-1) | RmlCD artifact active
N#Cc1cc2c(nc1SCC(=O)N1CCOCC1)CCCCC2	none (no result: HIV RNase H inh-1)
COC(=O)[C@@H]1[C@H](CCc2ccccc2)NC(=O)N(Cc2ccccc2)[C@@H]1C	none (no result: HIV RNase H inh-1)
CC(C)c1onc(C(=O)N2CCN(Cc3ccccc3)CC2)c1[N+](=O)[O-]	none (no result: HIV RNase H inh-1)
COc1ccc(-c2ccc3oc(-c4ccc(OC)cc4)c(C#CCCO)c3c2)cc1	none (no result: HIV RNase H inh-1)
O=C1C(Cl)=C(N2CCOCC2)C(=O)N1c1ccccc1Cl	HIV RNase H inh-1 70 | HIV RNase H inh-2 inactive
OCCn1c(CSc2nnc(-c3ccco3)n2-c2ccccc2)nc2ccc(Cl)cc21	HIV RNase H inh-1 80 | HIV RNase H inh-2 inactive
CN1CCN(C2=C(Cl)C(=O)N(c3cccc(Cl)c3)C2=O)CC1	HIV RNase H inh-1 70 | HIV RNase H inh-2 inactive
Nc1c(C(=O)NCC2CCCO2)sc(=S)n1-c1ccccc1 (stereo unspecified)	HIV RNase H inh-1 84 | HIV RNase H inh-2 inconclusive
CC(=O)NC(=S)Nc1ccc(-c2nc3ccc(C)cc3s2)cc1	none (no result: HIV RNase H inh-1)
Nc1c(Cl)cc(-c2csc(N3CCCC3c3nc4cc(Cl)c(N5CCCCC5)cc4n3CCOCCO)n2)cc1Cl (stereo unspecified)	none (no result: HIV RNase H inh-1)
COc1ccccc1-c1cc(C(=O)N2CCN(c3ccccc3OC)CC2)no1	HIV RNase H inh-1 78.0 | HIV RNase H inh-2 inactive
O=S(=O)(NCc1ccc2c(c1)OCO2)c1cccc(S(=O)(=O)N2CCOCC2)c1	none
CCCc1cc(N2CCN(C(=O)c3ccco3)CC2)n2c(nc3ccccc32)c1C#N	RmlC RmlD mix 39.1 (no result: HIV RNase H inh-1) | RmlCD artifact active
CC1(c2nnc(-c3cccc(Cl)c3)o2)CC(c2cccnc2)=NO1 (stereo unspecified)	none (no result: HIV RNase H inh-1)
CCCCCOC(=O)c1ccccc1C(=O)O	none
Cc1cc(C)nc(/N=c2/ssnc2Cl)c1	HIV RNase H inh-1 84 | HIV RNase H inh-2 inactive
COc1ccc(S(=O)(=O)Nc2nc3ccccc3s2)cc1OC	none (no result: HIV RNase H inh-1)
COc1ccccc1Nc1ncnc2nc[nH]c12	none (no result: HIV RNase H inh-1)

From PubChem BioAssay
